LmPK inh – LmPK (Leishmania mexicana) enzyme inhibition; 290,000 compounds, 0.37% hits; AID 1721; Potency, µM (highest dose often 57.5 µM), for the others: at the top dose activity change, negative = inhibition, hits mostly inhibitors; Q27686; purified LmPK, Kinase-Glo ATP luminescence, 1 h; further: potency means the concentration at half of the fitted maximal effect; on the % scale 0 is the no-effect control and ±100 the full control effect
Target sequence (Q27686 whole entry, looked up): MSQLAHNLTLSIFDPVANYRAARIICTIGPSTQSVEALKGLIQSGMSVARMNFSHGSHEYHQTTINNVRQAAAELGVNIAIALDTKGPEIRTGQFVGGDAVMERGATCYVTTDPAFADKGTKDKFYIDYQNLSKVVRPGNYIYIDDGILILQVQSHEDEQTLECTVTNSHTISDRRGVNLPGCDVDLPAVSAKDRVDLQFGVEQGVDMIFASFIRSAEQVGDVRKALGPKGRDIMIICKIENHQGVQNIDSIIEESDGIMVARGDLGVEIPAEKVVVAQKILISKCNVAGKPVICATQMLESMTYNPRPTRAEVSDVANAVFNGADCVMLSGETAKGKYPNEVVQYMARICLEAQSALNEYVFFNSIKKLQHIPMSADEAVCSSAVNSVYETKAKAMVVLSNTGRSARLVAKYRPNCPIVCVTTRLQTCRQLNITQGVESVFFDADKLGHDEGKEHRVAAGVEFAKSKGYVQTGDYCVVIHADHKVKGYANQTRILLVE
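qHTS format; LmPK 0.1 nM; substrates PEP 0.5 mM and ADP 0.1 mM. One-hour room-temperature incubation, then coupled luciferase luminescence; 0.5 nM enzyme wells mark activation.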
TbPYK inhibitor – T. brucei pyruvate kinase inhibition | 410,000 compounds, 0.12% hits | TbPYK enzyme, Kinase-Glo Plus ATP luminescence, 45 min | Q57TT1 | Potency, µM (highest dose often 76.8 µM), inactives show at the highest dose activity, negative = inhibition, most hits filed as inhibitors; further: potency means the concentration at half of the fitted maximal effect; on the % scale 0 is the no-effect control and ±100 the full control effect; nearly all actives have a fitted effect of over 50% in size
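Glycolytic pyruvate kinase of T. brucei was incubated with substrate, test compound and 130 uM ADP for 45 minutes at room temperature. Luminescent Kinase-Glo Plus signal was measured after 10 minutes.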
Sm TGR block – blocks Schistosoma mansoni thioredoxin glutathione reductase. Q962Y6. purified TGR, DTNB reduction, TNB absorbance 405 nm. Potency, µM (highest dose often 114 µM), inactives show at the highest dose activity change, negative = inhibition, usual class: inhibitors. 360,000 compounds, 3% hits; further: potency means the concentration at half of the fitted maximal effect; on the % scale 0 is the no-effect control and ±100 the full control effect; nearly all actives have a fitted effect of over 60% in size
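TGR 20 nM + NADPH 100 uM (dispensed conc.), cpd preinc 15 min RT; start with NADPH (500 uM addition) then DTNB (15 mM addition). Kinetic TNB absorbance, 405 nm filter. Four-parameter Hill fit across titration.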
RE007 growth inh – less growth of the S. pombe RE007 Vpr strain; S. pombe RE007 Vpr strain, BacTiter-Glo ATP luminescence, 24 h; Potency, µM (top dose mostly 92.2 µM), inactives show top-dose activity change, negative = less growth, actives largely listed as inhibitors; 360,000 compounds, 0.21% hits; active means well fitted falling curve with a large enough effect; inconclusive means small, poorly fitted or top-dose-only effect; inactive means no such curve, though single readings can be large or run the other way; further: potency means the concentration at half of the fitted maximal effect; on the % scale 0 is the no-effect control and ±100 the full control effect; nearly all actives have a fitted effect of over 50% in size
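Fission yeast strain RE007, carrying one chromosomally integrated HIV-1 vpr copy, was seeded at OD 0.01 in PMG+AL medium with 23 nL pinned compound. After 24 h at 30 °C and 99% humidity, viability was read by BacTiter-Glo luminescence.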
LmPK inh confirm – Confirms inhibition of Leishmania mexicana pyruvate kinase | shares compounds with LmPK inh | purified LmPK, Kinase-Glo ATP luminescence, 1 h | Potency, µM (top dose mostly 57.5 µM), for the others: at the top dose activity change, negative = inhibition, usual class: inhibitors | 150 compounds, 40% hits | AID 2559;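 active means compounds giving a full or partial concentration-response curve, as inhibitors or activators; inconclusive means weak, top-dose-only or unclear curve responses; inactive means no response at any tested dose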
An asterisk follows results filed as active; [ ] = dose if it differs, or a comment. Compounds with a hit are over-represented: about 3% of the library has one in this group of screens. Unless noted, the call rests on the fitted dose curve; in most records, active means well fitted curve in the direction sought with a large enough effect; inconclusive means small, poorly fitted or top-dose-only effect, or another doubt; inactive means no such curve, though single readings can be large; an effect the other way counts as inactive or inconclusive.

Screening Cc1ccc(C(=O)n2c(N)nc3ccccc32)cc1 returned LmPK inh 5µM*, TbPYK inhibitor -25%, RE007 growth inh 0% and LmPK inh confirm 33µM*.
Cc1nc(N2CCCC2)c2c(C(=O)Nc3ccc(Br)cc3F)c(C)oc2n1 was read as TbPYK inhibitor 3% and Sm TGR block 9%.
For COn1c(SCc2ccc(Cl)cc2)nc2ccccc2c1=O the results were LmPK inh 8%, TbPYK inhibitor -25%, Sm TGR block 6%, RE007 growth inh 8% and LmPK inh confirm 2%.
For O=C(Nc1ccnn1C1CCN(Cc2cccnc2)CC1)c1ccccc1Cl the results were LmPK inh -7%, TbPYK inhibitor 2%, Sm TGR block 0% and RE007 growth inh -7%.
For C=CCNC(=S)Nc1ccc(Cl)cc1 the results were LmPK inh 4%, TbPYK inhibitor -10%, Sm TGR block -13% and RE007 growth inh 5%.
`COc1ccc(C2/C=C\CN(C(=O)Nc3ccccc3)CC(=O)N2Cc2ccc(F)cc2)cc1` (stereo not given) gave LmPK inh 3%, TbPYK inhibitor -1%, Sm TGR block 9% and RE007 growth inh 7%.
CC(=O)Oc1ccc(-c2nc(-c3cccnc3)no2)cc1 was read as LmPK inh 5µM*, TbPYK inhibitor 0%, Sm TGR block 2%, RE007 growth inh -23% and LmPK inh confirm 5.8µM*.
`O=C(/C=C/Nc1ccccc1Br)c1ccccn1` gave LmPK inh 5µM*, TbPYK inhibitor inconclusive, Sm TGR block 0%, RE007 growth inh -25% and LmPK inh confirm 21µM*.
For CC1CCCN(CCCNC(=O)c2cc(Sc3ccc(F)cc3)nc3ccccc23)C1 (stereo not given) the results were TbPYK inhibitor -10% and Sm TGR block -6%.
Screening Cn1c(N=Nc2ccccc2)nc2ccccc21 returned LmPK inh 2.2µM*, TbPYK inhibitor 14µM*, Sm TGR block -3%, RE007 growth inh 16µM* and LmPK inh confirm 7.3µM*.
Screening O=C(O)/C=C/c1ccccc1 returned TbPYK inhibitor 4%.
Cc1cc(Cl)ccc1OCC(=O)Nc1c(C(=O)c2ccccc2)oc2ccccc12 was read as TbPYK inhibitor 2% and Sm TGR block 3%.
For O=[N+]([O-])c1ccc(N2CCCNCC2)c2ncccc12 the results were LmPK inh 1%, TbPYK inhibitor -6%, Sm TGR block -23% and RE007 growth inh -10%.
`CCOc1ccc(/C=C/C(=O)c2ccccc2)cc1` gave LmPK inh 16µM*, TbPYK inhibitor -6% and Sm TGR block -15%.
Screening CN(Cc1cccc(-n2cccn2)c1)Cc1cn(C)nc1-c1ccccc1F returned LmPK inh -5%, TbPYK inhibitor 0%, Sm TGR block -36%, RE007 growth inh -10% and LmPK inh confirm -7%.
For CCOC(=O)N1CCN(c2cc(NCCO)c([N+](=O)[O-])c3nonc23)CC1 the results were LmPK inh -8%, TbPYK inhibitor -2%, Sm TGR block -4% and RE007 growth inh 4%.
CCCOc1ccc(C2C3=C(CCCC3=O)N(CC(=O)O)C3=C2C(=O)CCC3)cc1OCC was read as LmPK inh 4%, TbPYK inhibitor -13%, Sm TGR block -5% and RE007 growth inh 11%.
Screening Nc1ccc2nc(-c3ccccc3)sc2c1 returned LmPK inh 8.9µM*, TbPYK inhibitor inconclusive, Sm TGR block 4%, RE007 growth inh inconclusive and LmPK inh confirm 16µM*.
`Cc1ccc(C(=O)NCC(c2ccc3c(c2)OCO3)N2CCN(C)CC2)cc1C` (stereo not given) gave TbPYK inhibitor -2% and Sm TGR block 1%.
For O=C(O)c1cccc(-n2sc3ccccc3c2=O)c1 the results were TbPYK inhibitor inconclusive, Sm TGR block inconclusive and RE007 growth inh 1%.
`COc1ccc(-c2nc3c(C)cc(Br)cn3c2Cc2ccsc2)cc1OC` gave TbPYK inhibitor -6% and RE007 growth inh -24%.
Screening CC1=NN(c2nc3ccccc3[nH]2)C(=O)/C1=C/N(C)C returned LmPK inh 14µM*, TbPYK inhibitor inconclusive, Sm TGR block 5%, RE007 growth inh 7.9µM* and LmPK inh confirm 7.3µM*.
Screening CCOC(=O)Cc1csc(NC(=S)NC(=O)c2ccc([N+](=O)[O-])cc2)n1 returned LmPK inh 7.1µM*, TbPYK inhibitor -3%, Sm TGR block inconclusive, RE007 growth inh 2% and LmPK inh confirm inconclusive.
`CCOc1ccc(OCC(=O)Nc2nccs2)cc1` gave LmPK inh 10µM*, TbPYK inhibitor 22µM*, RE007 growth inh inconclusive and LmPK inh confirm 13µM*.
For Cc1ccnc(NC(=O)c2ccc3c(c2)OCO3)c1 the results were LmPK inh 14µM*, TbPYK inhibitor inconclusive, Sm TGR block 7%, RE007 growth inh inconclusive and LmPK inh confirm 16µM*.
For CCOC(=O)c1c(N2C(=O)C3C4C=CC(O4)C3C2=O)sc2c1CCCC2 (stereo not given) the results were LmPK inh -20%, TbPYK inhibitor inconclusive, Sm TGR block 3.2µM* and RE007 growth inh inconclusive.
CCCCCCCC1=Cc2ccccc2C(C(C(=O)OC)C(=O)OC)N1C(=O)OC (stereo not given) was read as LmPK inh -3%[11.5 µM].
`CCOC(=O)C1=CCN(S(=O)(=O)c2ccccc2C)C1c1cccc(Br)c1` (stereo not given) gave TbPYK inhibitor 3% and RE007 growth inh 0%.
Cn1c2ccccc2c2c(C(=O)N3CCN(c4ccc(F)cc4)CC3)cn(C3CCCCC3)c(=O)c21 was read as TbPYK inhibitor 2% and Sm TGR block 5%.
For CC(C)N1CCC(N2CCN(C3CCCC3)CC2CCO)CC1 (stereo not given) the results were LmPK inh -1%, TbPYK inhibitor -6% and RE007 growth inh -5%.
Screening CN(C)c1ccc(N=Nc2nc3ccccc3n2C)cc1 returned LmPK inh 4µM*, TbPYK inhibitor 14µM*, Sm TGR block -16%, RE007 growth inh 11µM* and LmPK inh confirm 3.7µM*.
For COc1cc(C(=O)N(Cc2ccccc2)c2cccc(C)c2)ccc1OCC(=O)N1CCOCC1 the results were TbPYK inhibitor 8% and RE007 growth inh 0%.
CCOC(=O)c1cc(S(=O)(=O)N2CCN(c3ccc(C(C)=O)cc3)CC2)[nH]n1 was read as TbPYK inhibitor 3% and Sm TGR block -1%.
`CC(CCc1ccco1)N(C)S(=O)(=O)c1csc(C(N)=O)c1` (stereo not given) gave LmPK inh 1%, TbPYK inhibitor -5%, Sm TGR block -8% and RE007 growth inh -15%.

From PubChem
